Source: PubChem BioAssay AID1508649 (National Center for Advancing Translational Sciences (NCATS), 2021)
Screen size: about 43,000 compounds; about 830 (1.9%) were called active. About 30% were inconclusive and are not listed. This is one part of a sample in which actives are shown more often than they occur. Unmarked numbers belong to inactive results. Rule for the calls: active = clear falling dose curves in both reporters; inconclusive = both reporters move, but less clearly or upward; inactive = either reporter flat; the % is the NLuc reporter signal.

Assay: Cell-based coincidence reporter assay to measure PMP22 gene transcription in S16 Pmp22-F2sN cells - Primary screen
Conditions: S16 Pmp22-F2sN Schwann cells (luciferase reporters placed in the Pmp22 gene), FLuc/NLuc coincidence luminescence, 24 h; series mostly up to 57.5 µM; activity change, negative = inhibition: at the top concentration
Description: Assay Provider: Jim Inglese Ph.D. National Center for Advancing Translational Science, National Institutes of Health, Rockville, MD CMT is a heterogeneous group of neurological disorders that affect approximately 1 in 2,500 people. In particular, the most common form of CMT, CMT1A is genetically linked to the duplication of the PMP22 gene which leads to Schwann cell overexpression, thus manifesting itself as a typical case of dose-sensitive diseases. To identify small molecule compounds that can mediate the expression of PMP22 we developed a phenotypic assay screening strategy by utilizing genome editing techniques to construct Schwann cell lines containing novel reporter technology to monitor the transcriptional or translational regulation of PMP22. For high sensitivity we use a bioluminescent reporter system embedded in the 3' UTR of the PMP22 gene (S16(c9) Pmp22-F2sN) to identify compounds that inhibit gene expression. […] We can further discriminate the effect of all transcriptionally active molecules on PMP22 translation or stability with an assay that incorporates a short NLuc peptide (HiBiT) at the C-terminus of expressed PMP22 (S16(f8) PMP22-HiBiT) allowing alpha complementation and luminescence detection of membrane-associated PMP22 protein. These assays were screened against the NCATS Sytravon Library Collection. Miniaturization of these assays to 1536-well plate format for quantitative high throughput screening (qHTS) yielded rich data sets immediately from the qHTS assay (S16(c9) Pmp22-F2sN), when compared with data from a cell viability assay (Cell TiterGlo) to identify compounds that decreased the output signals through cellular toxicity to streamline the selection process of actives for subsequent characterization using the HiBiT assay (S16(f8) PMP22-HiBiT).
Cell-based coincidence reporter assay to measure PMP22 gene transcription in S16 Pmp22-F2sN cells PROTOCOL TABLE (format as described by Inglese J, Shamu CE and Guy RK. 2007) SEQUENCE No. (e.g., 1, 2, 3, etc.); […] (e.g., Cells, Incubation, Reagent, etc.); VALUE and DESCRIPTION. 1. Cells. Add 500-1,000 cells in 4 uL in growth media (DMEM High Glucose, No Phenol Red media + 10% heat-inactivated FBS + 1% Pen/Strep supplemented media) per well into Greiner 1536-well white/solid bottom high base, TC-treated plates. 2. Compounds. Library compounds and controls added at 23nL per well, transferred by Pin Tool. 3. Incubation. Incubate plates at 37C, 5% CO2, 95% RH for 24 h. 4. Reagent. Add 3.5uL Nano-Glo Dual-Luciferase Reporter Assay System reagent 1: Lysis and FLuc reagent per well of Greiner 1536-well plates. 5. Incubation. Incubate plates at room temperature for 10 min., protect from light. 6. Detector. FLuc luminescence measured using CCD-based camera (Viewlux). 7. Reagent. Add 3.5uL Nano-Glo Dual-Luciferase Reporter Assay System reagent 2: Stop&Glo reagent per well of Greiner 1536-well plates. 8. Incubation. Incubate plates at room temperature for 10 min., protect from light. 9. Detector. NLuc luminescence measured using CCD-based camera (Viewlux). NOTES (numbers refer to Sequence numbers above; values are from representative experiments) 6. Luminescence Read #1 (FLuc): Clear filter; Exposure = 10 sec, Gain = High, Speed = Slow, Binning = 2X 9. Luminescence Read #2 (NLuc): Clear filter; Exposure = 1 sec, Gain = High, Speed = Slow, Binning = 2X REFERENCES: 1. Inglese J, Shamu CE and Guy RK, Reporting data from high throughput screening of small molecule libraries, Nature Chemical Biology, 2007, 3(8): 438-441. doi.org/10.1038/nchembio0807-438 2. Yasgar A, Shinn P, Jadhav A, Auld DS, Michael S, Zheng W, Austin CP, Inglese J and Simeonov A, Compound Management for Quantitative High-Throughput Screening. J. Assoc. Lab. Auto., 2008, 13: 79-89. doi: 10.1016/j.jala.2007.12.004
% is set by controls: 0 for no effect and ±100 for the full control effect; potency is the fitted concentration of half-maximal effect.

SMILES | Potency | activity change, negative = inhibition [%]
CCOC(=O)c1c(C)[nH]c(C)c1S(=O)(=O)N(C)CC(=O)N1CCN(c2ccccc2)CC1 |  | -18.3
O=S(=O)(Nc1ccc2nc(-c3cccc(Cl)c3)oc2c1)c1ccccc1 |  | -19.7
Cc1nnc(SCC(=O)NCc2ccccc2Cl)c2nn(-c3ccccc3)c(C)c12 | 14.1 µM (active) | 
CCCCOc1ccc(CN2C(=O)C(=O)c3cc(Br)cc(C)c32)cc1OC | 4.5 µM (active) | 
COc1ccccc1NC(=O)CN1C(=O)c2ccccc2Sc2ccc(C(=O)N3CCCC3)cc21 |  | -28
O=C(NCC(c1ccco1)S(=O)(=O)c1cccs1)c1ccc(F)cc1 (stereo not drawn) |  | -8.16
COc1ccc(-c2nn3c(-c4ccc(OC)cc4)nnc3c3ccccc23)cc1 |  | 2.98
COc1ccccc1-c1cc(C(F)(F)F)nc(S(=O)(=O)CCCC(=O)Nc2cc(C)ccc2O)n1 |  | -12.6
Cc1ccc(-n2c(=O)c3cccnc3n2CC(=O)NCc2ccc(F)cc2)cc1C |  | -10.6
CCCCn1c(=N)c(S(=O)(=O)c2ccccc2)cc2c(=O)n3cccc(C)c3nc21 |  | -13.2
CC(=O)N1CCCc2cc(S(=O)(=O)N3CCCC(C(=O)NCc4ccc(Cl)cc4)C3)ccc21 (stereo not drawn) |  | -50.4
CCc1cnc2c(c1SCC(=O)N1CCC(C)CC1)c(=O)n(C)c(=O)n2C |  | -1.6
O=C(Cc1ccccc1)Nc1sc2c(c1C(=O)Nc1ccc(Br)cc1)CCC2 |  | -32.6
CCOC(=O)c1ccc(N2C(=O)c3n[nH]c(C)c3C2c2ccc(O)c(OC)c2)cc1 (stereo not drawn) | 7.51 µM (active) | 
CCCCOc1ccc(Cn2c(=O)oc3ccc(C)cc32)cc1OC |  | -12.8
O=C(NCCCc1ccccc1)c1ccc2c(c1)sc1nc(-c3ccc(F)cc3)cn12 |  | -12.4
Cc1ccc(CNC(=O)CSc2c3c(nc4cc(Cl)ccc24)CCCC3)cc1 |  | -14.6
Cc1c(-c2nc(-c3ccc4c(c3)OCO4)no2)nnn1-c1ccc(Br)cc1F |  | -12.3
CCC1=Nc2cc(C(=O)NCCCOC(C)C)ccc2Sc2ccc(C)cc21 | 8.54 µM (active) | 
Fc1ccc(-c2nc(Nc3cccc(Cl)c3)nc3c2COc2ccccc2-3)cc1 |  | 1.62
O=C(Nc1ccc2nc(SCCOc3ccccc3)sc2c1)c1ccco1 |  | -21.5
CCC(C(=O)Nc1cccc(-c2nc3cccnc3s2)c1C)c1ccccc1 (stereo not drawn) |  | -37.5
CCOc1ccccc1NC(=O)Cn1nnc(C(=O)NCc2cccs2)c1N | 0.401 µM (active) | 
CC(C)S(=O)(=O)c1oc(-c2ccc(F)cc2)nc1S(=O)(=O)c1ccc(F)cc1 | 2.05 µM (active) | 

SMILES | Potency | activity change, negative = inhibition [%]
Cc1ccc(Nc2nc3ccccc3nc2-n2nc(C)cc2C)c(Cl)c1 |  | -3.07
CCc1ccc2oc(-c3ccc(C)c(NC(=O)/C=C/c4ccco4)c3)nc2c1 |  | -6.73
Cc1cc2oc(C(=O)N(Cc3ccc(Cl)cc3)Cc3ccco3)c(C)c2cc1Cl |  | -4.49
CCOC(=O)c1ccc(NC(=O)Cn2c(=O)n(-c3ccc(C)cc3)c(=O)c3c2cnn3C)cc1 |  | 3.69
COc1ccc(Cn2ccnc2SCC(=O)Nc2ccc3c(c2)OCO3)cc1 |  | -13
Cc1ccc(CCNC(=O)C2CCN(c3nnc(-n4cccc4CNc4ccc(C)cc4)s3)CC2)cc1 | 20 µM (active) | 
Cc1cccc(NC(=O)CSc2nc(-c3ccco3)cc(C(F)(F)F)n2)c1C |  | -2.59
CCc1ccc(NC(=O)c2nn(-c3ccc(C)cc3)c(=O)n(C)c2=O)cc1 |  | 4.83
Cc1ccc(-c2cc(C(F)(F)F)c(C#N)c(SCC(=O)Nc3ccccc3)n2)cc1 |  | 3.61
Cc1ccc(Nc2c(-c3ccc(C)s3)nc3ccccn23)cc1 |  | -18.5
COc1ccc(OC)c(CNC(=O)Cn2nc(C)c3c(C)n(-c4ccccc4)nc3c2=O)c1 |  | -3.25
CCc1ccc(NS(=O)(=O)c2ccc3[nH]cc(C(=O)NCCc4cccc(C)c4)c(=O)c3c2)cc1 |  | -16.7
Cc1ccc(-n2nc(C)c(C(=O)O)c2-n2cccc2)cc1 |  | -0.533
O=C(CSc1nccn1Cc1ccc(F)cc1)NCc1ccccc1 |  | 0.174
COc1ccc(NC(C)=O)cc1NC(=O)CN1CCN(c2ccc(F)cc2)CC1 |  | 4.65
Cc1cccc(C(=O)Nc2ccc(-c3nc4ncccc4o3)cc2C)c1 |  | -4.56
CCOc1ccc(N2CC(c3nc4ccccc4n3CCOc3ccc(OC)cc3)CC2=O)cc1 (stereo not drawn) |  | -6.83
COc1cccc(N2CCN(S(=O)(=O)c3ccc4c(c3)CCCN4C(C)=O)CC2)c1 |  | -20.8
O=C(CCc1nc(CN2CCN(S(=O)(=O)c3ccc(Cl)cc3)CC2)no1)N1CCCCC1 |  | -9.23
COc1ccc(OC)c(-n2nnc(-c3nc(-c4cc(OC)c(OC)c(OC)c4)no3)c2C)c1 |  | -0.737
COc1cccc(NC(=O)C(=O)NCC(c2ccc3c(c2)OCO3)N2CCN(C)CC2)c1 (stereo not drawn) |  | -29.9
CCCCS(=O)(=O)c1oc(-c2cccs2)nc1S(=O)(=O)c1ccccc1 | 1.82 µM (active) | 
COc1ccc(-c2nn3c(=O)cc(CN4CCN(C(=O)c5ccc(OC)c(OC)c5)CC4)nc3s2)cc1 |  | 12.8
Cc1ccc(C)c(N2CCN(C(=O)CCc3c(C)nc4c(c3C)c(=O)n(C)c(=O)n4C)CC2)c1 |  | -34.2
